Holding throughout (experiment): DAPPL (digital affinity profiling via proximity ligation, sequencing); 10 mM Tris-HCl pH 7.5, 50 mM NaCl, 1 mM DTT, 4% glycerol, room temperature, 30 min; GST-TFs on glutathione beads, 16-mer random dsDNA library, 0.1% formaldehyde crosslink after washing; high values mean tight binding
The target of one assay is T1, FLI1 (Homo sapiens, UniProt Q01543 1-452).
T1 sequence: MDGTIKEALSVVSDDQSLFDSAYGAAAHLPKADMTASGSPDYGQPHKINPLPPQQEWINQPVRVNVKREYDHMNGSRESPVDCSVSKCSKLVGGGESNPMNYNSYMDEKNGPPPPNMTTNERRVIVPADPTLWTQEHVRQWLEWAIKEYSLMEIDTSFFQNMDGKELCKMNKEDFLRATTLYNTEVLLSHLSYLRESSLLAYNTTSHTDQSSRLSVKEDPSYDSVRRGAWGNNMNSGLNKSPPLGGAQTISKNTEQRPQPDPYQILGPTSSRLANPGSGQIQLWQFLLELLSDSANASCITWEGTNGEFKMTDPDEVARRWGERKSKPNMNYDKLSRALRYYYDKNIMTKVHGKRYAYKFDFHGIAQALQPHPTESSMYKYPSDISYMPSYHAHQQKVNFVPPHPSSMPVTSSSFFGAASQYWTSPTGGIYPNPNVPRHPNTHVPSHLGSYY
Conditions: protein: recombinant; tags: N-terminal GST; dsDNA, one strand shown. A digest of the protocol:
(§1)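 The binding signal reported is, for every hexamer, its read frequency for a factor over its read frequency for the tag-only sample. Reads came from pools of yeast-expressed, GST-fused human transcription factors on glutathione beads, barcoded with DNA and mixed with that sample, which were incubated with 200 nmole of a random double-stranded 16-mer DNA library in Tris/NaCl/DTT/glycerol buffer at room temperature for 30 min. After washing, the pools were crosslinked with 0.1% formaldehyde, proximity-ligated with BsaI/T4 ligase for 1 h at 37 °C, PCR-amplified and sequenced on an Illumina NextSeq500.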

For a further assay, the target named is T2, ELK1 (Homo sapiens, UniProt P19419 1-428).
T2 sequence: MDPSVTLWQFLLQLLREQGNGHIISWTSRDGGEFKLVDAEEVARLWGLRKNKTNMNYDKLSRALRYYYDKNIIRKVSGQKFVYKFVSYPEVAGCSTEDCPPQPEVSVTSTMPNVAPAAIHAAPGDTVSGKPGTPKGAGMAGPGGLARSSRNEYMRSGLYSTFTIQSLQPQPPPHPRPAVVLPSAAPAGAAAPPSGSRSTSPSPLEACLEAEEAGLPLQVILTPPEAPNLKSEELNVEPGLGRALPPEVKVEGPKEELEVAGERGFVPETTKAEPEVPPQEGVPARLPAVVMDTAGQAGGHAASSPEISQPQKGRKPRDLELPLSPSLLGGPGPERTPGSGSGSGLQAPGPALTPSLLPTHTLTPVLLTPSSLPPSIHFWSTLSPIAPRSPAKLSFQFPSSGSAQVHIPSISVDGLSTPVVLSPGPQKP
Conditions: protein: recombinant; tags: N-terminal GST; dsDNA, one strand shown. A digest of the protocol: as §1

A further assay concerns the target T3, GABPA (Homo sapiens, UniProt Q06546 1-454).
T3 sequence: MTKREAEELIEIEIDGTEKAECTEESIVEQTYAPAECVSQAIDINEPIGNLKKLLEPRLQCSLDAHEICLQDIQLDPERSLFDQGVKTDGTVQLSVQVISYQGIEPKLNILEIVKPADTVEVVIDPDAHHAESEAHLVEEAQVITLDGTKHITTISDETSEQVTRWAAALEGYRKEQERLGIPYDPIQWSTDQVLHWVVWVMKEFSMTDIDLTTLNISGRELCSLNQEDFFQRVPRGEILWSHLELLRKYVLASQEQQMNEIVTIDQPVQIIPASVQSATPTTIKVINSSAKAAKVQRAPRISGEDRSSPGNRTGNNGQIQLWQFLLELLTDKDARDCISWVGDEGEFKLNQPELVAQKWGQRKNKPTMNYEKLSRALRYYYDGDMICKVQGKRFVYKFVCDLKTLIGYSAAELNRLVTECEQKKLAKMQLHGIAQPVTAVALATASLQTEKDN
Conditions: protein: recombinant; tags: N-terminal GST; dsDNA, one strand shown. A digest of the protocol: as §1

A further assay addresses ELF1 (Homo sapiens, UniProt P32519 1-619). Conditions: protein: recombinant; tags: N-terminal GST; dsDNA, one strand shown. In outline: as §1
The next assay addresses T4, EHF (Homo sapiens, UniProt Q9NZC4 1-300).
T4 sequence: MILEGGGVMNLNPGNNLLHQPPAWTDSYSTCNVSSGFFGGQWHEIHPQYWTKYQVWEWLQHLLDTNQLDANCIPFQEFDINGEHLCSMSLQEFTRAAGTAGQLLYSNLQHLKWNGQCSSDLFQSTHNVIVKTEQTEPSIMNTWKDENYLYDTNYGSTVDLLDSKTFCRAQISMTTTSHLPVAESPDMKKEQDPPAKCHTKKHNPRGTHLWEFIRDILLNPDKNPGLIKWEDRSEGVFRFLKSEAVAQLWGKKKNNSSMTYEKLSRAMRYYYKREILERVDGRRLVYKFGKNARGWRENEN
Conditions: protein: recombinant; tags: N-terminal GST; dsDNA, one strand shown. In outline:
as §1

A further assay deals with SPI1 (Homo sapiens, UniProt P17947 1-270). The conditions noted are these: protein: recombinant; tags: N-terminal GST; dsDNA, one strand shown. A digest of the protocol: as §1
Another assay deals with SPIB (Homo sapiens, UniProt Q01892 1-262). The conditions noted are these: protein: recombinant; tags: N-terminal GST; dsDNA, one strand shown. A digest of the protocol: as §1
Chain of SPIB (Q01892 whole entry): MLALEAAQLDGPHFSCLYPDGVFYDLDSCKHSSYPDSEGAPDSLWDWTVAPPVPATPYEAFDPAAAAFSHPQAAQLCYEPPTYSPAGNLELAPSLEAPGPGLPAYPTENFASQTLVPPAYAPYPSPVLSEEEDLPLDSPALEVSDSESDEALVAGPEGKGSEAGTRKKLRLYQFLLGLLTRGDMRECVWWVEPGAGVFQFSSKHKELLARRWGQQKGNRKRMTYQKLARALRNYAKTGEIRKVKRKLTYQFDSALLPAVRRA
The target in another assay is T5, ELK3 (Homo sapiens, UniProt P41970 1-407).
T5 sequence: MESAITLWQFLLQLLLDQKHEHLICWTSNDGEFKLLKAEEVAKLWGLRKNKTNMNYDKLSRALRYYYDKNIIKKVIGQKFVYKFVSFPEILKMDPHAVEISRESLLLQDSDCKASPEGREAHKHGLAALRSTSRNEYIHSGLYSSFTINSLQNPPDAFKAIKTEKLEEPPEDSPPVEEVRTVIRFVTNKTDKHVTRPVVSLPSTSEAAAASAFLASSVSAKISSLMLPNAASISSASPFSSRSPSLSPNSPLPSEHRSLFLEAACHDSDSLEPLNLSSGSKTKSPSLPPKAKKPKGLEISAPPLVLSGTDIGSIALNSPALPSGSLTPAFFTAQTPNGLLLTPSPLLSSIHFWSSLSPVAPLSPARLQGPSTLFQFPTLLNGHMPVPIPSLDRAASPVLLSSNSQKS
The conditions noted are these: protein: recombinant; tags: N-terminal GST; dsDNA, one strand shown. A digest of the protocol: as §1

In the next assay the target is ETV5 (Homo sapiens, UniProt P41161 1-510). The conditions noted are these: protein: recombinant; tags: N-terminal GST; dsDNA, one strand shown. In outline: as §1
Chain of ETV5 (P41161 whole entry): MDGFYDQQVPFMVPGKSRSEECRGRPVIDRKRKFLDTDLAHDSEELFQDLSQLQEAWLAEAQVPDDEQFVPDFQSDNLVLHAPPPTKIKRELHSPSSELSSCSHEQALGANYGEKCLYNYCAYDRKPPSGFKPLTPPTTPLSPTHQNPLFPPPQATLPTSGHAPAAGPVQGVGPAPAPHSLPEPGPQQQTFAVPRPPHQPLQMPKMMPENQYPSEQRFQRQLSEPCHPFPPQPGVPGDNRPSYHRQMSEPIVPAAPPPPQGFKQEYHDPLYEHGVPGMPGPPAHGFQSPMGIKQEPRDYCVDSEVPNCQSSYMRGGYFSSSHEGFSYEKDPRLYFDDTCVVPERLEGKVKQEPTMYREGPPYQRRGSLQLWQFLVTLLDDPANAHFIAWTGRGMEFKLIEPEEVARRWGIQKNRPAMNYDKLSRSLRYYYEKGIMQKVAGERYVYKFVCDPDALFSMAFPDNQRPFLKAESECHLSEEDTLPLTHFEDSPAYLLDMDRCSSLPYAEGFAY
The target of another assay is HSF1 (Homo sapiens, UniProt Q00613 1-529). Conditions: protein: recombinant; tags: N-terminal GST; chain copies: 3; dsDNA, one strand shown. A digest of the protocol: as §1
Chain of HSF1 (Q00613 whole entry): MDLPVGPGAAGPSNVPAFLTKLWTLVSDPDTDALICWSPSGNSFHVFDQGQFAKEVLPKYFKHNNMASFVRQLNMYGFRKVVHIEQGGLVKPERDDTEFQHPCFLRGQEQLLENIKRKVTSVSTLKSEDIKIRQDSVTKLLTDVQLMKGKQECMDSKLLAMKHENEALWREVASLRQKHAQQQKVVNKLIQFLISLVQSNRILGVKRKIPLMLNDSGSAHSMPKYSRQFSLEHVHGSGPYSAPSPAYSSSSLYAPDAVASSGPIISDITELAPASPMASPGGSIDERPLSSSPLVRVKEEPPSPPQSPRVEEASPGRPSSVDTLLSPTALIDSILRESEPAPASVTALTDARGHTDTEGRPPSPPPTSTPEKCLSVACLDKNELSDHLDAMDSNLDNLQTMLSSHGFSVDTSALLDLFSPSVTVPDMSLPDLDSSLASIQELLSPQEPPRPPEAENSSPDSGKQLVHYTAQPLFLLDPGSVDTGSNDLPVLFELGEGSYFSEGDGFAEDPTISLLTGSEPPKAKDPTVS
A further assay deals with T6, SPIC (Homo sapiens, UniProt Q8N5J4 1-248).
T6 sequence: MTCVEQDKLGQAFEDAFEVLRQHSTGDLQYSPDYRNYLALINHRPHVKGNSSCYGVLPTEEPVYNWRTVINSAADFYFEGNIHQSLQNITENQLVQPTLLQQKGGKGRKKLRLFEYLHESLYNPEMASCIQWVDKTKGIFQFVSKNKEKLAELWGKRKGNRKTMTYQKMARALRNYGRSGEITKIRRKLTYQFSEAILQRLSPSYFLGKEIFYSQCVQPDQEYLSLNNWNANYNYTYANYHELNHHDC
The conditions noted are these: protein: recombinant; tags: N-terminal GST; dsDNA, one strand shown. A digest of the protocol:
as §1

A further assay addresses ELF4 (Homo sapiens, UniProt Q99607 1-663). The conditions noted are these: protein: recombinant; tags: N-terminal GST; dsDNA, one strand shown. In outline: as §1
The next assay has as its target T7, ELK4 (Homo sapiens, UniProt P28324-2 1-405).
T7 sequence: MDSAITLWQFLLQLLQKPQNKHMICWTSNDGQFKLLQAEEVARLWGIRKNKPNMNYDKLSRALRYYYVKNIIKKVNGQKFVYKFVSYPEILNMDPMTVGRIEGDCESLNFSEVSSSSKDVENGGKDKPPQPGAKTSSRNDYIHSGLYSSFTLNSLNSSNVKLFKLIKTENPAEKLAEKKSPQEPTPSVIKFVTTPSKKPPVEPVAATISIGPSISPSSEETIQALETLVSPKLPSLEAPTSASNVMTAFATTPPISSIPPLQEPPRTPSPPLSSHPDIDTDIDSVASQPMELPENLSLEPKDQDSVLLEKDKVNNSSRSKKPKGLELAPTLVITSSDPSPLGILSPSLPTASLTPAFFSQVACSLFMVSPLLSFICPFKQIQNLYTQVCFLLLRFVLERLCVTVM
The conditions noted are these: protein: recombinant; tags: N-terminal GST; dsDNA, one strand shown. A digest of the protocol: as §1

The next assay addresses T8, ETV2 (Homo sapiens, UniProt O00321 1-342).
T8 sequence: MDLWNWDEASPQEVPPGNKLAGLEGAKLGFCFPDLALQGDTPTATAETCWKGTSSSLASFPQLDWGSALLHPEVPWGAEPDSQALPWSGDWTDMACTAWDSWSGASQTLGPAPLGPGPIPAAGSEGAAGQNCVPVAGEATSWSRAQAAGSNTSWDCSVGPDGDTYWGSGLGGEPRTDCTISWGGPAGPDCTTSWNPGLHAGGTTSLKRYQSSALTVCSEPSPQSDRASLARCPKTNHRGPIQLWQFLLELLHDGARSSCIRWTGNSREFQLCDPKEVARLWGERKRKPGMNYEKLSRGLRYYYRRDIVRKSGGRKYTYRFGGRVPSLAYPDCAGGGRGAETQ
The conditions noted are these: protein: recombinant; tags: N-terminal GST; dsDNA, one strand shown. A digest of the protocol:
as §1

A further assay concerns the target T9, ELF3 (Homo sapiens, UniProt P78545 1-371).
T9 sequence: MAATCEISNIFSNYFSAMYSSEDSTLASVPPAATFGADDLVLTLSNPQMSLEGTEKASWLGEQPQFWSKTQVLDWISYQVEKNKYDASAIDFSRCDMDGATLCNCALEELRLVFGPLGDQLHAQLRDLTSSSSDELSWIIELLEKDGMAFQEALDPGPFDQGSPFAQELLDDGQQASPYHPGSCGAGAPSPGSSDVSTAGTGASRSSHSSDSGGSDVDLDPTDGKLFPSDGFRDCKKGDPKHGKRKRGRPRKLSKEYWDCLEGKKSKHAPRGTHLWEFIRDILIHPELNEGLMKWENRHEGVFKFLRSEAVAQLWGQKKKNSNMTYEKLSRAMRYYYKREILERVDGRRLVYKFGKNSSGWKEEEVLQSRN
The conditions noted are these: protein: recombinant; tags: N-terminal GST; dsDNA, one strand shown. A digest of the protocol: as §1

Chain of ELF1 (P32519 whole entry): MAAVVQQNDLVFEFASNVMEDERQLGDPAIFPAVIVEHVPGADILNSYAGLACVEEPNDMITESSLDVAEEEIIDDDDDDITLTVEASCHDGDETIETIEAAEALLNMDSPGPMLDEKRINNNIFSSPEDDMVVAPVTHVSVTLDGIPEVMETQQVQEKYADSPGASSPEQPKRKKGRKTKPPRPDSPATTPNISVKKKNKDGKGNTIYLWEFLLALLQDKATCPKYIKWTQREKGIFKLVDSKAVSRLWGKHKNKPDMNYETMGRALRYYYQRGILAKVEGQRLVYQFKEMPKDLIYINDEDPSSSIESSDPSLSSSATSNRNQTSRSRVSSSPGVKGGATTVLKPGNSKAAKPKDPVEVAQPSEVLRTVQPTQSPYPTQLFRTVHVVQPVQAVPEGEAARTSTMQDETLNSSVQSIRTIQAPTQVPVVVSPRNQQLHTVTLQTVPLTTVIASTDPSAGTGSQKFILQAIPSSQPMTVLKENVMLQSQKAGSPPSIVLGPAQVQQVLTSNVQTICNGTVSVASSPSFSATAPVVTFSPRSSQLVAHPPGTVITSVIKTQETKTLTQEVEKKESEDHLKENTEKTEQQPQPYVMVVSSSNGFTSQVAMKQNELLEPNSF
Chain of ELF4 (Q99607 whole entry): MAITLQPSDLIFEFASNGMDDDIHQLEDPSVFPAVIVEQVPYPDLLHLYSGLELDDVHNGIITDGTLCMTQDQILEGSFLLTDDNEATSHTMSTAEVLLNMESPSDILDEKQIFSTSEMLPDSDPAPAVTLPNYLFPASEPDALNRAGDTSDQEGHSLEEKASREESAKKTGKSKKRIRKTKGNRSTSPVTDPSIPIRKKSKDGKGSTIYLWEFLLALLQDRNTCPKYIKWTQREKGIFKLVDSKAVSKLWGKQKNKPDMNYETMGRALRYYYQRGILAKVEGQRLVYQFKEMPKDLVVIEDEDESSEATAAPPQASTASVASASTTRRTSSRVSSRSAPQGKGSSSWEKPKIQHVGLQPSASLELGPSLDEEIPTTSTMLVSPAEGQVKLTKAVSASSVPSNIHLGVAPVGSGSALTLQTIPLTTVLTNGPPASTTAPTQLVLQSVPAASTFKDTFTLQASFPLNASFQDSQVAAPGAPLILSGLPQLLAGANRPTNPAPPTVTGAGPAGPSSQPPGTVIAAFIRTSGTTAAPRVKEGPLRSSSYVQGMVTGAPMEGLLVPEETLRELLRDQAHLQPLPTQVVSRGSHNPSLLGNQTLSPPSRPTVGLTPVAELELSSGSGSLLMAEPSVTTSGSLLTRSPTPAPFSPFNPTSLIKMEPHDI

As to AAAGGT, the binding signal with FLI1 is 1.1 fold enrichment (6-mer frequency, TF over GST control); with ELK1 it was 1.06 fold enrichment (6-mer frequency, TF over GST control); with GABPA it was 1.1 fold enrichment (6-mer frequency, TF over GST control); with ELF1 it was 1.07 fold enrichment (6-mer frequency, TF over GST control); with EHF, 1.06 fold enrichment (6-mer frequency, TF over GST control); in the assay with SPI1 it was 1.01 fold enrichment (6-mer frequency, TF over GST control). Besides, the binding signal is 1.02 fold enrichment (6-mer frequency, TF over GST control) in the assay with SPIB; 1.05 fold enrichment (6-mer frequency, TF over GST control) in the assay with ELK3; 1.05 fold enrichment (6-mer frequency, TF over GST control) with ETV5; 1.02 fold enrichment (6-mer frequency, TF over GST control) with HSF1; 1.09 fold enrichment (6-mer frequency, TF over GST control) with SPIC; 1.02 fold enrichment (6-mer frequency, TF over GST control) in the assay with ELF4. Also, the binding signal in the assay with ELK4 is 1.05 fold enrichment (6-mer frequency, TF over GST control); in the assay with ETV2, 1.06 fold enrichment (6-mer frequency, TF over GST control); with ELF3 it was 1.17 fold enrichment (6-mer frequency, TF over GST control).
